# Assay results published in the supplement of paper PMC8726507.
# A number with no mark means an inactive call.
# Test system: Plasmodium falciparum NF54-HGL (transmission to Anopheles stephensi)
# Experiment: percentage of barcode signal found in uninfected mosquitoes (transmission-blocking activity); higher = stronger blocking of transmission to mosquito, active = 80 or more
# Settings: 20 µM; gametocyte preincubation time 24 h; readout time post-feed 8 days
# Procedure: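 The mixture was fed to Anopheles stephensi in 96-well plates as blood meals tagged with DNA-barcoded Asaia bacteria. Eight days later, mosquitoes were classed infected or uninfected by luminescence (mean + 5 SD of unfed controls). Barcodes were quantified by Luminex MagPlex-TAG in the pooled uninfected and infected Asaia cultures, background-corrected, and the score is % of barcode signal in uninfected mosquitoes = 100*Iu/(Iu+Ii).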
row,Structure (SMILES),percentage of barcode signal found in uninfected mosquitoes
1,CC(C)=CCC/C(C)=C\CNCCNC1C2CC3CC(C2)CC1C3 (stereo unspecified),81.8% (active)
2,Cc1cc(C)c2cc(C(=O)NC3CCCCCCC3)[nH]c2c1,0.265%
3,Nc1ncc(Br)cc1-c1nc2cc(Cl)cnc2[nH]1,21.4%
4,COc1ccc(N(CCc2cccc(C)n2)C(C)=O)cc1,0.592%
5,COc1cc(C2=NCCN2)cc2cc(-c3ccc(C4=NCCN4)cc3)oc12,95.1% (active)
6,CC1(COc2ccc(N3CCC(Oc4ccc(OC(F)(F)F)cc4)CC3)cc2)Cn2cc([N+](=O)[O-])nc2O1 (stereo unspecified),39.6%
7,CNCCC(Oc1ccc(C(F)(F)F)cc1)c1ccccc1 (stereo unspecified),27.5%
8,Cc1cc(Cl)c(S(=O)(=O)N2CCCC2)cc1OCC(=O)NC1CCCCC1,1.74%
9,CN1CCC(c2cc(-c3ccncc3)c(-c3ccc(F)cc3)[nH]2)CC1,78.1%
10,CC(C)(C(=O)Nc1ccc(F)cc1)n1cc(-c2ccccc2F)cn1,0.429%
11,CC(C)(C)n1nc(Cc2ccc(F)c(Cl)c2)c2c(N)ncnc21,10.3%
12,COc1cc(C2=NCCN2)ccc1-c1cn(-c2cccc(C3=NCCN3)c2)nn1,46%
13,O=C(CN1CCOCC1)Nc1ccc2ncnc(Nc3ccc(OCc4cccc(F)c4)c(Cl)c3)c2c1,1.6%
14,COc1cccc(-c2cc3c(Nc4cccnc4)nccc3[nH]2)c1,29%
15,CC(C)(C)c1cnc(NC(=O)c2ccccc2O)s1,21.3%
16,CCC(C)NC(=O)c1ccc(NC(=O)C2(c3ccccc3)CCCC2)cc1 (stereo unspecified),47.5%
